Our source for the signal change vs control minus 3*SD hit threshold (margin above threshold, higher = more increase) values is PubChem BioAssay AID1839 (Johns Hopkins Ion Channel Center, 2009).

The campaign covered roughly 2,400 compounds. About 220 (9.2%) were called active. The entries come from a sample that favours actives as a whole. Values without a mark were called inactive.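 How the source made its calls: active means signal change above the mean of dofetilide-free buffer controls plus 3 SD, so a positive margin; inactive means the rest.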

The nature of the experiment: nonspecific flux effects in parental CHO-K1, confirmation, counter-screen for hERG block protection project, cell-based, CHO-K1 parental line, FluxOR thallium flux (AID 1839).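 Further: compounds applied alone with no dofetilide to cells lacking hERG.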 The following applies: CHO-K1 parental cells, FluxOR thallium flux fluorescence; at 10 µM.
Regarding `O=[N+]([O-])c1ccc(Nc2ccccc2F)nc1`, the signal change vs control minus 3*SD hit threshold (margin above threshold, higher = more increase) was -20.1%.
The value for `O=S(=O)(NC(=S)NC1CCCCC1)c1ccc(Cl)cc1` was -16.4%.
Turning to `COc1cccc(C(=O)NNC(=O)C(=O)Nc2cccc3ccccc23)c1`, the signal change vs control minus 3*SD hit threshold (margin above threshold, higher = more increase) is 11.1% (active).
The value for `Cn1cc(/C=C2\SC(=O)NC2=S)c2ccccc21` was -27.6%; that for `Cc1snnc1C(=O)NC(=S)Nc1ccccc1` was 5.3% (active); that for `COC(=O)C1=NN(C(=O)c2ccc(C)cc2)C(O)(c2ccc(Cl)cc2)C1` (configuration not stated) was 46.4% (active).
In the case of `COc1ccc(NC(=O)C(=O)NNC(=O)C(C)Oc2ccc(Cl)cc2Cl)cc1` (configuration not stated), the signal change vs control minus 3*SD hit threshold (margin above threshold, higher = more increase) was -10.9%.
On to `CN(Cc1ccccc1)C(=S)NC(=O)c1cccs1`, for which the signal change vs control minus 3*SD hit threshold (margin above threshold, higher = more increase) was -20.6%.
The value for `Cc1nc(-c2nc(-c3c(C(=O)NNC(=O)c4ccc(Cl)cc4)noc3C)cs2)cs1` was -33.4%; that for `Cc1cccnc1NC(=O)c1csnn1` was -24.6%; that for `Cc1cccc(C(=O)NC(=S)NNC(=O)c2ccc(Cl)cc2)c1` was -44.5%.
The value for `O=C(O)CCSc1ncnc2sc(-c3ccccc3)cc12` was -4.3%; that for `Cc1cc(=S)[nH]c2c(C)cccc12` was -20%.
`CCOC(=O)c1sc2nc(C)[nH]c(=S)c2c1C`: the signal change vs control minus 3*SD hit threshold (margin above threshold, higher = more increase) was -9.2%.
With `CC(C)Oc1c(Cl)cc(CNC(C)(C)CO)cc1Cl`, the signal change vs control minus 3*SD hit threshold (margin above threshold, higher = more increase) was -26.9%.
For the compound `Cn1c(O)c(N=Nc2nc(-c3ccccc3)cs2)c2ccccc21`, the signal change vs control minus 3*SD hit threshold (margin above threshold, higher = more increase) is 31.7% (active).
For the compound `CCN(CC)c1ccc(NC(=S)NC(=O)c2ccco2)cc1`, the signal change vs control minus 3*SD hit threshold (margin above threshold, higher = more increase) is -1.8%.
The value for `O=C(NC(=S)N1CCN(c2ccc(Cl)cc2[N+](=O)[O-])CC1)c1cccs1` was -23.6%; that for `O=c1c2ccc(Cl)cc2nc(-c2ccc([N+](=O)[O-])cc2)n1O` was -15.4%; that for `S=c1nc(-c2ccccc2)[nH]n1-c1ccccc1` was 16.8% (active).
Take `Cc1ccsc1CN(C(=O)c1ccc([N+](=O)[O-])cc1)C1CCS(=O)(=O)C1` (configuration not stated): the signal change vs control minus 3*SD hit threshold (margin above threshold, higher = more increase) was -32.2%.
The value for `S=C(N/N=C/c1ccccc1Cl)Nc1cccc(Cl)c1Cl` was -4.6%; that for `O=C(CCc1ccccc1)NC(=S)Nc1cc(C(F)(F)F)ccc1N1CCOCC1` was -29.5%.
In the case of `COc1cc(Cl)c(C)cc1NC(=O)CSc1sc2c(O)cc(=O)[nH]c2c1C#N`, the signal change vs control minus 3*SD hit threshold (margin above threshold, higher = more increase) is -30.6%.
In the case of `Cc1cc(S(=O)(=O)Nc2ccc(C(=O)N3CCN(C(=O)c4ccco4)CC3)cc2)ccc1F`, the signal change vs control minus 3*SD hit threshold (margin above threshold, higher = more increase) is -12.4%.
With `O=c1[nH]c(C(Cl)(Cl)Cl)nc2ccc3ccccc3c12`, the signal change vs control minus 3*SD hit threshold (margin above threshold, higher = more increase) is -12%.
Consider `CCOC(=O)C1=NN(C(=O)c2ccccc2)C(O)(c2ccc(C)cc2)C1` (configuration not stated), for which the signal change vs control minus 3*SD hit threshold (margin above threshold, higher = more increase) is -27.5%.
In the case of `O=C(O)CCCN1C(=O)C2C3c4ccccc4C(c4ccccc43)[C@@H]2C1=O` (some centres not stated), the signal change vs control minus 3*SD hit threshold (margin above threshold, higher = more increase) is -37.1%.
For the compound `COc1ccccc1C(=O)NNC(=O)C(=O)NC1CCCCC1`, the signal change vs control minus 3*SD hit threshold (margin above threshold, higher = more increase) was 14.6% (active).
The value for `Cc1ccccc1OC(=O)n1c(=S)oc2cc(Cl)ccc21` was -25.4%; that for `Cc1ccc(-n2ncc3c2CCCC3NC(=O)c2csnn2)cc1C` (configuration not stated) was -37.5%.
`CCCCOC(=O)Cn1c2ccc(OC)cc2c2nc3ccccc3nc21`: the signal change vs control minus 3*SD hit threshold (margin above threshold, higher = more increase) was -28.3%.
Take `Cc1cc(C(=O)NCCN2C(=O)S/C(=C\c3cccs3)C2=O)ccc1[N+](=O)[O-]`: the signal change vs control minus 3*SD hit threshold (margin above threshold, higher = more increase) is -31.4%.
The value for `Cc1sc2nc[nH]c(=S)c2c1-c1ccccc1` was 9.4% (active); that for `COc1ccc(NC(=O)CNC(=O)c2cccs2)cc1Cl` was -23.5%.
On to `O=C(NC(=S)Nc1cccnc1)c1cc2ccccc2o1`, for which the signal change vs control minus 3*SD hit threshold (margin above threshold, higher = more increase) is -7.1%.
The value for `O=C1C2C3C=CC(C4CC34)C2C(=O)N1/N=C/c1ccc(-c2ccc(F)cc2[N+](=O)[O-])o1` (configuration not stated) was -30.5%; that for `O=C(Nc1nnc(-c2ccc3c(c2)CCCC3)o1)c1ccc(Cl)cc1Cl` was -21.2%; that for `Cc1cc(C(=O)NNC(=O)c2cccs2)nn1C(C)(C)C` was -25.3%.
As for `CCOC(=O)N1CCN(C(=O)c2ccc(C)c(S(=O)(=O)Nc3ccccc3)c2)CC1`, the signal change vs control minus 3*SD hit threshold (margin above threshold, higher = more increase) was -15%.
For the compound `O=C(Nc1nnc(-c2ccc3c(c2)CCCC3)o1)C1COc2ccccc2O1` (configuration not stated), the signal change vs control minus 3*SD hit threshold (margin above threshold, higher = more increase) is -35%.
With `COc1cccc(C(=O)CC(=O)C(=O)Nc2ccc(C)cc2Cl)c1`, the signal change vs control minus 3*SD hit threshold (margin above threshold, higher = more increase) is -9.2%.
For `COc1ccc(/C=C/C(=O)Nc2ccccc2C(=O)O)cc1`, the signal change vs control minus 3*SD hit threshold (margin above threshold, higher = more increase) was -18.6%.
On to `CN(C)CCOC(=O)C1(c2ccccc2)CCCC1`, for which the signal change vs control minus 3*SD hit threshold (margin above threshold, higher = more increase) was -31.9%.
On to `COc1ccc(-c2cc(C(F)(F)F)nc(SCC(=O)NCc3cccs3)n2)cc1`, for which the signal change vs control minus 3*SD hit threshold (margin above threshold, higher = more increase) was -17.2%.
Take `Cc1ccc(C(=O)NC(=S)N(C)Cc2ccccc2)cc1`: the signal change vs control minus 3*SD hit threshold (margin above threshold, higher = more increase) was -19.2%.
Consider `S=c1[nH]c2ccc(Cl)cc2s1`, for which the signal change vs control minus 3*SD hit threshold (margin above threshold, higher = more increase) is 36.9% (active).
Turning to `Cc1ccc(OCCC(=O)OC(C)C(=O)NC2CC2)cc1` (configuration not stated), the signal change vs control minus 3*SD hit threshold (margin above threshold, higher = more increase) is -26.5%.
The value for `CN(C(=O)c1ccc(Cl)c(S(=O)(=O)N2CCOCC2)c1)c1ccccc1C(=O)O` was -13.3%; that for `COC(=O)c1sccc1NC(=S)NCc1ccc(Cl)cc1` was -22.4%; that for `Cc1noc(C)c1CSc1ncnc2sc3c(c12)CCCCC3` was -14.1%.
Consider `O=C(O)c1ccccc1NC(=O)c1cc2ccccc2oc1=O`, for which the signal change vs control minus 3*SD hit threshold (margin above threshold, higher = more increase) was -21.3%.
